In the antibiotic and cytotoxicity screens of Wong et al. (2023):
Screen size: about 39,000 compounds; about 500 (1.3%) were called active. For the sample, actives were picked, then their nearest neighbours and some compounds at random.

System: S. aureus RN4220
Assay: growth inhibition call (relative growth <= 0.2)
Conditions: 50 µM

Growth inhibition call, inactive:
C[C@H](CO)N1C[C@H](C)[C@@H](CN(C)C(=O)NC2CCCCC2)OCCCC[C@H](C)Oc2ccc(NC(=O)c3ccncc3)cc2C1=O
CC(C)[N+]1(C)C2CCC1CC(OC(=O)C(CO)c1ccccc1)C2.[Br-] (configuration not stated)
COC(=O)CCc1ccc(OC)cc1O
COc1ccc(CC(=O)c2ccc(O)cc2O)cc1
Cc1ccc(-c2cnc3c(c2)C(=O)N([C@H](C)CO)C[C@@H](C)[C@H](CN(C)C(=O)Cc2cccnc2)O3)cc1
CC(=O)Oc1ccccc1C(=O)Nc1ccccc1
C[C@@H]1CN([C@@H](C)CO)C(=O)c2cccc(NC(=O)C3CCCCC3)c2O[C@H]1CN(C)C(=O)Nc1ccc(C(F)(F)F)cc1
COc1ccc(CCN2C(=O)[C@@]3(Cc4ccccc42)c2ccccc2C(=O)N(C2CCCCC2)[C@H]3c2ccc(CO)cc2)cc1
C[C@H]1CN([C@@H](C)CO)C(=O)Cc2cc(NC(=O)CCCCCC(=O)Nc3ccccc3N)ccc2O[C@@H]1CN(C)C(=O)Nc1ccc(C(F)(F)F)cc1
COc1ccc([C@@H](NC(=O)C2CCN(Cc3ccc(Oc4ccccc4)cc3)CC2)c2ccccn2)cc1
Cc1noc(C)c1NC(=O)Nc1ccc2c(c1)CC(=O)N([C@H](C)CO)C[C@@H](C)[C@@H](CN(C)C(=O)Nc1ccc(C(F)(F)F)cc1)O2
O=C1O[C@H](CO)[C@@H](O)[C@H](O)[C@H]1O
Cc1cc2nc3ccc(N(C)C)cc3[s+]c2cc1N.[Cl-]
CN(C)c1ccc(O)c2c1C[C@H]1C[C@H]3[C@H](N(C)C)C(=O)C(C(N)=O)=C(O)[C@@]3(O)C(=O)[C@H]1C2=O
COc1cccc(-c2ccc3c(c2)O[C@H](CN(C)C(=O)C2CC2)[C@@H](C)CN([C@@H](C)CO)S3(=O)=O)c1
COc1ccc(NC(=O)Nc2ccc3c(c2)C(=O)N([C@H](C)CO)C[C@H](C)[C@H](CN(C)C(=O)NC(C)C)OCCCC[C@H](C)O3)cc1
C[C@H]1CN([C@@H](C)CO)C(=O)c2cccc(NC(=O)Nc3ccc(C(F)(F)F)cc3)c2O[C@@H]1CN(C)C(=O)Nc1ccc(F)cc1
C[C@@H](O)c1cccc(C(F)(F)F)c1
CCCCCCc1nc(-c2cc(C)c(OC)c(C)c2)cc2c1[Si](C(C)C)(C(C)C)O[C@H]2c1ccccc1
COc1ccc(CN(C)C[C@H]2Oc3c(NS(=O)(=O)c4cn(C)cn4)cccc3C(=O)N([C@@H](C)CO)C[C@@H]2C)cc1
CCOC(=O)CSc1nnc2c3sc4nc(N5CCOCC5)c5c(c4c3ncn12)CC(C)(C)OC5
Cc1cc(C(=O)Nc2cccc3c2O[C@@H](CN(C)C(=O)NC(C)C)[C@H](C)CN([C@@H](C)CO)C3=O)n(C)n1
C[C@H]1CN([C@@H](C)CO)C(=O)c2cc(C3=CCCC3)cnc2O[C@H]1CN(C)C(=O)Nc1ccc(C(F)(F)F)cc1
C[C@H]1CN([C@@H](C)CO)C(=O)c2cccc(NC(=O)Nc3ccc(C(F)(F)F)cc3)c2O[C@@H]1CN(C)C(=O)NC1CCCCC1
CC1=C(C(=O)O)N2C(=O)[C@@H](NC(=O)[C@@H](N)c3ccc(O)cc3)[C@H]2SC1
O=C(CCCN1CCC(O)(c2ccc(Cl)cc2)CC1)c1ccc(F)cc1
C[C@@H]1CCCCO[C@H](CN(C)C(=O)CCCN(C)C)[C@H](C)CN([C@@H](C)CO)C(=O)c2cc(NC(=O)Nc3cccc4ccccc34)ccc2O1
O=C(O)c1ccnc(N2CC(O)(c3ccc(OCc4c(-c5c(Cl)cccc5Cl)noc4C4CC4)cc3Cl)C2)c1
C[C@H](CO)N1C[C@H](C)[C@@H](CN(C)Cc2ccncc2)Oc2c(NS(=O)(=O)c3cn(C)cn3)cccc2C1=O
COc1ccc(NC(=O)N(C)C[C@@H]2OCCCC[C@H](C)Oc3ccc(NC(=O)Cc4ccccc4)cc3C(=O)N([C@@H](C)CO)C[C@@H]2C)cc1
CO[C@@H]1CN(C)C(=O)c2ccc(NS(C)(=O)=O)cc2OC[C@H](C)N(C(=O)C2CCCCC2)C[C@@H]1C
COc1ccc([Si](C)(C)[C@H]2[C@H](CC(=O)N3CCC[C@H]3CO)O[C@@]3(C(=O)N(Cc4ccc(N5CCCCC5=O)cc4)c4ccccc43)[C@@H]2C)cc1
O=C(CN1CCOCC1)N[C@H]1CC[C@@H](CCNC(=O)C2CCCCC2)O[C@H]1CO
CC(C)NC(=O)N[C@@H]1C=C[C@H](CC(=O)O)O[C@H]1CO
CN(C)CC(=O)N[C@H]1CC[C@H](CCNC(=O)C2CCC2)O[C@@H]1CO
CN[C@H]1[C@@H](O[C@H]2[C@@H](O[C@H]3[C@@H](O)[C@@H](O)[C@@H](NC(=N)N)[C@@H](O)[C@@H]3NC(=N)N)O[C@@H](C)[C@@]2(O)C=O)O[C@@H](CO)[C@@H](O)[C@@H]1O.CN[C@H]1[C@@H](O[C@H]2[C@@H](O[C@H]3[C@@H](O)[C@@H](O)[C@@H](NC(=N)N)[C@@H](O)[C@@H]3NC(=N)N)O[C@@H](C)[C@@]2(O)C=O)O[C@@H](CO)[C@@H](O)[C@@H]1O.O=S(=O)(O)O.O=S(=O)(O)O.O=S(=O)(O)O
C[C@@H]1CN([C@H](C)CO)C(=O)CCCn2nncc2CO[C@H]1CN(C)C(=O)Nc1ccc(C(C)(C)C)cc1
COc1cc(CN)cc(OC)c1OC
O=C(C[C@H]1CC[C@@H]2[C@H](COC[C@@H](O)CN2Cc2cc(F)ccc2F)O1)N[C@@H]1CCN(Cc2ccccc2)C1
CCCNC(=O)N1C[C@H](O)COC[C@H]2O[C@@H](CC(=O)N3CCOCC3)CC[C@@H]21
Cc1noc(C)c1S(=O)(=O)N(C)C[C@@H]1Oc2ccc(NS(=O)(=O)c3ccc(Cl)cc3)cc2CC(=O)N([C@H](C)CO)C[C@H]1C
C[C@H]1CCCCO[C@H](CN(C)C(=O)Nc2ccc(C(F)(F)F)cc2)[C@@H](C)CN([C@@H](C)CO)C(=O)c2cc(NS(=O)(=O)c3cn(C)cn3)ccc2O1
COc1ccc2ccccc2c1-c1c(OC)ccc2ccccc12
CN[C@H]1CC[C@@H](c2ccc(Cl)c(Cl)c2)c2ccccc21
COc1cc(N2CCC(N3CCN(C)CC3)CC2)ccc1Nc1ncc(Cl)c(Nc2ccccc2S(=O)(=O)C(C)C)n1
COc1ccc(S(=O)(=O)Nc2ccc3c(c2)CC(=O)N([C@@H](C)CO)C[C@H](C)[C@@H](CN(C)S(C)(=O)=O)O3)cc1

Growth inhibition call, active:
COc1ccc(C[C@@H](N)C(=O)N[C@@H]2[C@@H](O)[C@@H](n3cnc4c(N(C)C)ncnc43)O[C@@H]2CO)cc1
CC[C@@H](C)SSc1ncc[nH]1
Cc1c2oc3c(C)ccc(C(=O)OC(C)C4NC(=O)C(C(C)C)N(C)C(=O)CN(C)C(=O)C5CCCN5C(=O)C(C(C)C)NC4=O)c3nc-2c(C(=O)OC(C)C2NC(=O)C(C(C)C)N(C)C(=O)CN(C)C(=O)C3CCCN3C(=O)C(C(C)C)NC2=O)c(N)c1=O (configuration not stated)
CN(C)CCC=C1c2ccccc2COc2ccc(CC(=O)O)cc21.Cl
C[C@@H](OC[C@@]1(c2ccccc2)CC[C@]2(CCC(=O)N2)CN1)c1cc(C(F)(F)F)cc(C(F)(F)F)c1
CO[C@@H]1CN(C)C(=O)c2ccc(NC(=O)C3CCOCC3)cc2OC[C@@H](C)N(C(=O)Nc2ccc(C(F)(F)F)cc2)C[C@H]1C
NC(=O)c1cc[n+](CC2=C(C(=O)O)N3C(=O)[C@@H](NC(=O)Cc4cccs4)[C@H]3SC2)cc1
CC(C)[Si](C#CCCCC#N)(O[C@H](c1ccccc1)c1cn(Cc2cccc(Cl)c2)nn1)C(C)C
Cc1cccnc1[C@H](c1ccc(F)cc1)N(C)C(=O)C1CCN(CCOc2ccc(Cl)cc2Cl)CC1
Cc1ccc2sc(N(CCCN(C)C)C(=O)c3ccc(S(=O)(=O)N(C)C4CCCCC4)cc3)nc2c1C
CCC[C@@H]1C[C@@H](C(=O)N[C@H]([C@H]2O[C@H](SC)[C@H](O)[C@@H](O)[C@H]2O)[C@H](C)O)N(C)C1
CO[C@H]1C[C@H](O[C@H]2[C@H](C)[C@@H](O[C@H]3O[C@H](C)C[C@H](N(C)C)[C@H]3O)[C@@H](C)C[C@]3(CO3)C(=O)[C@H](C)[C@@H](O)[C@@H](C)[C@@H](C)OC(=O)[C@@H]2C)O[C@@H](C)[C@@H]1O
Cc1cccnc1[C@@H](NC(=O)C1CCN(CCOc2ccc(Cl)cc2Cl)CC1)c1ccc(Cl)cc1
CC1(Cn2ccnn2)C(C(=O)O)N2C(=O)CC2S1(=O)=O (configuration not stated)
O=C(C[C@@H]1CC[C@H]2[C@@H](COC[C@@H](O)CN2S(=O)(=O)c2ccc(Cl)cc2)O1)NCC1CCCCC1
CCCCCC=CCCC(=O)NC1C(Oc2c3cc4cc2Oc2ccc(cc2Cl)C(OC2OC(CO)C(O)C(O)C2NC(C)=O)C2NC(=O)C(NC(=O)C4NC(=O)C4NC(=O)C(Cc5ccc(c(Cl)c5)O3)NC(=O)C(N)c3ccc(O)c(c3)Oc3cc(O)cc4c3)c3ccc(O)c(c3)-c3c(OC4OC(CO)C(O)C(O)C4O)cc(O)cc3C(C(=O)O)NC2=O)OC(CO)C(O)C1O (configuration not stated) [TEICOPLANIN [A(2-1) shown]]
